# Measured values published in paper PMC7862700, “An all-to-all approach to the identification of sequence-specific readers for epigenetic DNA modifications on cytosine”.
# Columns and labels:
# Experiment in all cases: DAPPL (digital affinity profiling via proximity ligation, sequencing); 10 mM Tris-HCl pH 7.5, 50 mM NaCl, 1 mM DTT, 4% glycerol, room temperature, 30 min; GST-TFs on glutathione beads, 16-mer random dsDNA library, 0.1% formaldehyde crosslink after washing; high values mean tight binding
# [1] = molecular target: T1, FLI1 (Homo sapiens, UniProt Q01543 1-452); conditions: protein: recombinant; tags: N-terminal GST; dsDNA, one strand shown
# T1 sequence: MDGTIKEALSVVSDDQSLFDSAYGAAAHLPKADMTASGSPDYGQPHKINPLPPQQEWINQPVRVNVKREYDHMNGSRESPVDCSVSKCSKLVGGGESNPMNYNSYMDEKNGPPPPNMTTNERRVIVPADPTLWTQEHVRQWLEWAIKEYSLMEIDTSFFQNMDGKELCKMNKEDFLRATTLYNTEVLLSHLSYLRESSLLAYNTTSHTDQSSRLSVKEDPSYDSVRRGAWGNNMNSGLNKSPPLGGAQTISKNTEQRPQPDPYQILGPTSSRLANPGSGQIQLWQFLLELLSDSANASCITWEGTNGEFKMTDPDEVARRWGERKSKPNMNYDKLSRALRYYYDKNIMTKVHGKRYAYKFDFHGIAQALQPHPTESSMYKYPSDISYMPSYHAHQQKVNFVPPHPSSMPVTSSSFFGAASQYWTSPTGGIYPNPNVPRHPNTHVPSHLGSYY
# Summary of the method: (§1)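 Binding signal is given per hexamer as its read frequency for a factor divided by its frequency in the tag-only sample. GST-fused human transcription factors were expressed in yeast, captured on glutathione beads, barcoded with DNA and pooled with that sample, then incubated with 200 nmole of a 16-mer random double-stranded DNA library in Tris/NaCl/DTT/glycerol buffer for 30 min at room temperature. The pools were then washed, crosslinked, proximity-ligated, amplified by PCR and sequenced on an Illumina NextSeq500.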
# [2] = molecular target: T2, ELK1 (Homo sapiens, UniProt P19419 1-428); conditions: protein: recombinant; tags: N-terminal GST; dsDNA, one strand shown
# T2 sequence: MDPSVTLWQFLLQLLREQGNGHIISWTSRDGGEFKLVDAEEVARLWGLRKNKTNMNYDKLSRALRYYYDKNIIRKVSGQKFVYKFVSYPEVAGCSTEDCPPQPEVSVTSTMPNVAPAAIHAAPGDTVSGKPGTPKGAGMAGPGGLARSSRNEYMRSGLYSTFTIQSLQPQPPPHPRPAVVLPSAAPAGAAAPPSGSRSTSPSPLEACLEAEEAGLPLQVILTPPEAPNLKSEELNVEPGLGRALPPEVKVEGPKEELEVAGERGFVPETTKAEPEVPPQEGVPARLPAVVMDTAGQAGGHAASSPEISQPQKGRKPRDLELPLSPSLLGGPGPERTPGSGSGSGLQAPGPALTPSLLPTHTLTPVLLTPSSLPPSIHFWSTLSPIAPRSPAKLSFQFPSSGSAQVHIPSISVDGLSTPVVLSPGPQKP
# Summary of the method: as §1
# [3] = molecular target: T3, GABPA (Homo sapiens, UniProt Q06546 1-454); conditions: protein: recombinant; tags: N-terminal GST; dsDNA, one strand shown
# T3 sequence: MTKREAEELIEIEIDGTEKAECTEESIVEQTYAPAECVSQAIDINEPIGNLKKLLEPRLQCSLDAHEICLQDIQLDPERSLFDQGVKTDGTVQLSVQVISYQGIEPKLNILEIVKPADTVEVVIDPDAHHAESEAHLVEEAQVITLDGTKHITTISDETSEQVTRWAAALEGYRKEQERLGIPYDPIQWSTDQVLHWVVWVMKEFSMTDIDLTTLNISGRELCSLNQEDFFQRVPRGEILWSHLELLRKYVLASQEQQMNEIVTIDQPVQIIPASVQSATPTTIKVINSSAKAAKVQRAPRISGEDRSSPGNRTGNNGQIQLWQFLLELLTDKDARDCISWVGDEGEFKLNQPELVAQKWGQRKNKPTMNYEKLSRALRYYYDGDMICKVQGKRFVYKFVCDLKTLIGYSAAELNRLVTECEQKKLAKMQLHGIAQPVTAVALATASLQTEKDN
# Summary of the method: as §1
# [4] = molecular target: T4, ERG (Homo sapiens, UniProt P11308 1-479); conditions: protein: recombinant; tags: N-terminal GST; dsDNA, one strand shown
# T4 sequence: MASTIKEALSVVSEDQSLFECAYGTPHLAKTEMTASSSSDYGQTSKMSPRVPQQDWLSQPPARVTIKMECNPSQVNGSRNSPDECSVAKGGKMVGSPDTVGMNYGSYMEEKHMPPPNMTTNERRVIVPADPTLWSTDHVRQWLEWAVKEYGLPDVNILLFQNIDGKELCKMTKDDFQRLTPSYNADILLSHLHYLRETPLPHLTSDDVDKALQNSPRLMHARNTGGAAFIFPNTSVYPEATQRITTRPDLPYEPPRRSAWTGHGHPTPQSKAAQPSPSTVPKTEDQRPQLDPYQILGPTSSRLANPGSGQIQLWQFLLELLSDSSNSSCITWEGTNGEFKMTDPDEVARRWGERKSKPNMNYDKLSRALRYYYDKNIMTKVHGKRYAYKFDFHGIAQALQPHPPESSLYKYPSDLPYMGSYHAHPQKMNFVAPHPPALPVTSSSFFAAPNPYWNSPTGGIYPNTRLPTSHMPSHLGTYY
# Summary of the method: as §1
# [5] = molecular target: ELF1 (Homo sapiens, UniProt P32519 1-619); conditions: protein: recombinant; tags: N-terminal GST; dsDNA, one strand shown
# Sequence of ELF1 (P32519 whole entry): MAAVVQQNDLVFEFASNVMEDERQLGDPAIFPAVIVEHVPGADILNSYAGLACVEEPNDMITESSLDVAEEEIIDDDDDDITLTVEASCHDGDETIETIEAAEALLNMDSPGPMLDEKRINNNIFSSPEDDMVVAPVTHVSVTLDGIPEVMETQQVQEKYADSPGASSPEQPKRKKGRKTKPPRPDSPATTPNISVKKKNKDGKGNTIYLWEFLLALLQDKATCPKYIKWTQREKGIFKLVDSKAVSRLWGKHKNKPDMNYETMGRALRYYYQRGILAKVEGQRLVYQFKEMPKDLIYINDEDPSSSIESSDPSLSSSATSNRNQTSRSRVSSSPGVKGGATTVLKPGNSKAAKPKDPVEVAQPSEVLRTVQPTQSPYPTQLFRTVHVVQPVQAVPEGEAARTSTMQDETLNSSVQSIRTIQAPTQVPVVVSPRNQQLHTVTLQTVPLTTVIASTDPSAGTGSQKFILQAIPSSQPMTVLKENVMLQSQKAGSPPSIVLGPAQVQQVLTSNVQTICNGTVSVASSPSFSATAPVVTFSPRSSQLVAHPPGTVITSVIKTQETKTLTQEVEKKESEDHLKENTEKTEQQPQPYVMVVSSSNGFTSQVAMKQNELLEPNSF
# Summary of the method: as §1
# [6] = molecular target: T5, EHF (Homo sapiens, UniProt Q9NZC4 1-300); conditions: protein: recombinant; tags: N-terminal GST; dsDNA, one strand shown
# T5 sequence: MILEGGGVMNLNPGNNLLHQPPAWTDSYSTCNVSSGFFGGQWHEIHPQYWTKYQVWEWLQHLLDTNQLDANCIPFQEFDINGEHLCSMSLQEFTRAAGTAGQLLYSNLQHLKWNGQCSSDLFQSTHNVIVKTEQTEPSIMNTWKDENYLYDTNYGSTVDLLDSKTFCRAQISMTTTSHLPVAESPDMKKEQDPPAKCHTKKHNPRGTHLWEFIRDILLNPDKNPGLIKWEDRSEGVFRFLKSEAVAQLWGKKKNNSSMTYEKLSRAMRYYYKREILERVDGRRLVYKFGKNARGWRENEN
# Summary of the method: as §1
# [7] = molecular target: SPI1 (Homo sapiens, UniProt P17947 1-270); conditions: protein: recombinant; tags: N-terminal GST; dsDNA, one strand shown
# Summary of the method: as §1
# [8] = molecular target: SPIB (Homo sapiens, UniProt Q01892 1-262); conditions: protein: recombinant; tags: N-terminal GST; dsDNA, one strand shown
# Sequence of SPIB (Q01892 whole entry): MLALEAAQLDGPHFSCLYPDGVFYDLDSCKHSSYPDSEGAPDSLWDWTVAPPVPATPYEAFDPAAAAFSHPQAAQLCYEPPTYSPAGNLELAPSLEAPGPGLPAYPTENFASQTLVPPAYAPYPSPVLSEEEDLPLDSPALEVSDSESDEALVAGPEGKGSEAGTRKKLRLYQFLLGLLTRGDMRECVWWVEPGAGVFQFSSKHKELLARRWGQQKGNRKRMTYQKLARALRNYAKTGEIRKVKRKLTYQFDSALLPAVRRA
# Summary of the method: as §1
# [9] = molecular target: T6, ELK3 (Homo sapiens, UniProt P41970 1-407); conditions: protein: recombinant; tags: N-terminal GST; dsDNA, one strand shown
# T6 sequence: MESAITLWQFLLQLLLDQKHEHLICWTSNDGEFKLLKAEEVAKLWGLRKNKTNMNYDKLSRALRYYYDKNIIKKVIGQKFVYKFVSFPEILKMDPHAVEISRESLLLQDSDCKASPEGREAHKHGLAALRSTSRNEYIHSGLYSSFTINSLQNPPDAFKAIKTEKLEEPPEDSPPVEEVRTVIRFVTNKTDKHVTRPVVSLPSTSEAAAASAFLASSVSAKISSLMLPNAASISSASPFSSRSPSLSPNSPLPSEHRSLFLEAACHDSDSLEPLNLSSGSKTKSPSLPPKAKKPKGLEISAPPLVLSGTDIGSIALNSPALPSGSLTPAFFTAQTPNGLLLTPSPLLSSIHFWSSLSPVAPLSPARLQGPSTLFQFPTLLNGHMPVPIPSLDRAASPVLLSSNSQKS
# Summary of the method: as §1
# [10] = molecular target: T7, FEV (Homo sapiens, UniProt Q99581 1-238); conditions: protein: recombinant; tags: N-terminal GST; dsDNA, one strand shown
# T7 sequence: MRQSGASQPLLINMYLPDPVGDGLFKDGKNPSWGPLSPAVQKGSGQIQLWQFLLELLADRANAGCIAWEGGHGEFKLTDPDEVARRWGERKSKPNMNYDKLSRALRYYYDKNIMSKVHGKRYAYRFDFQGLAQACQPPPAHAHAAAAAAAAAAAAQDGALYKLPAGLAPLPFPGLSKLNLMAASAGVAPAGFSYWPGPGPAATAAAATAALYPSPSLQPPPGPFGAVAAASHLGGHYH
# Summary of the method: as §1
# [11] = molecular target: ETV5 (Homo sapiens, UniProt P41161 1-510); conditions: protein: recombinant; tags: N-terminal GST; dsDNA, one strand shown
# Sequence of ETV5 (P41161 whole entry): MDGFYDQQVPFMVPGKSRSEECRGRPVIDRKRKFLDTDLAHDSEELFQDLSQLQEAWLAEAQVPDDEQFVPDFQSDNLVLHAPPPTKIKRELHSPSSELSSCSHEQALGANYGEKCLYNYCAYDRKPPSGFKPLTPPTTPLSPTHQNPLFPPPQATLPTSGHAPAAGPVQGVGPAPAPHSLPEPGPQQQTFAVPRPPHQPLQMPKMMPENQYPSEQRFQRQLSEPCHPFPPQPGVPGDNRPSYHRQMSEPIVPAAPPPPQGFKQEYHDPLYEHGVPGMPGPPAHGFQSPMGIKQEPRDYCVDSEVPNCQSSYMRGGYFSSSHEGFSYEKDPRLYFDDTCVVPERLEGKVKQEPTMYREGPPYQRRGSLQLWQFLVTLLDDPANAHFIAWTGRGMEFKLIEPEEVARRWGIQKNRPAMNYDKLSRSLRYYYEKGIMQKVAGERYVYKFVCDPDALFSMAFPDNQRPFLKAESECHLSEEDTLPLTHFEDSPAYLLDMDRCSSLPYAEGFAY
# Summary of the method: as §1
# [12] = molecular target: HSF1 (Homo sapiens, UniProt Q00613 1-529); conditions: protein: recombinant; tags: N-terminal GST; chain copies: 3; dsDNA, one strand shown
# Sequence of HSF1 (Q00613 whole entry): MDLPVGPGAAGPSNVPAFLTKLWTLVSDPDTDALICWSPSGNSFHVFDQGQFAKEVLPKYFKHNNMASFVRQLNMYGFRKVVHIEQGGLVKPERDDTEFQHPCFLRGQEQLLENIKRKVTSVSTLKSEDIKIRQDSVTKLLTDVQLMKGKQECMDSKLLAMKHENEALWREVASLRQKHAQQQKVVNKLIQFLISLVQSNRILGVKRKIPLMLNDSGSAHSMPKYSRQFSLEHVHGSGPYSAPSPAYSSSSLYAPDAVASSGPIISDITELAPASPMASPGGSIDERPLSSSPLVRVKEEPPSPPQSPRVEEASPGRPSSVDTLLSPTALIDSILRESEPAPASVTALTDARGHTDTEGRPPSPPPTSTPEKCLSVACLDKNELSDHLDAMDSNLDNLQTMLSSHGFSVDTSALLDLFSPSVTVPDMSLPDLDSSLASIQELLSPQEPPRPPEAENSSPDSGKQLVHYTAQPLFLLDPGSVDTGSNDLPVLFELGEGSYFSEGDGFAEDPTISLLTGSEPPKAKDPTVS
# Summary of the method: as §1
# [13] = molecular target: T8, SPIC (Homo sapiens, UniProt Q8N5J4 1-248); conditions: protein: recombinant; tags: N-terminal GST; dsDNA, one strand shown
# T8 sequence: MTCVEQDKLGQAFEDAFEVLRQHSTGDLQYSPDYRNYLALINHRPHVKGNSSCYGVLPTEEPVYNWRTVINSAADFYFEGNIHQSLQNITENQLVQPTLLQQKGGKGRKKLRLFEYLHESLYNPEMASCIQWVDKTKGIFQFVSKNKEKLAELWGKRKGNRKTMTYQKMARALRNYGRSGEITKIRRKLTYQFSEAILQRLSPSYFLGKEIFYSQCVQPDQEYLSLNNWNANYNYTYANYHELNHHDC
# Summary of the method: as §1
# [14] = molecular target: ELF4 (Homo sapiens, UniProt Q99607 1-663); conditions: protein: recombinant; tags: N-terminal GST; dsDNA, one strand shown
# Sequence of ELF4 (Q99607 whole entry): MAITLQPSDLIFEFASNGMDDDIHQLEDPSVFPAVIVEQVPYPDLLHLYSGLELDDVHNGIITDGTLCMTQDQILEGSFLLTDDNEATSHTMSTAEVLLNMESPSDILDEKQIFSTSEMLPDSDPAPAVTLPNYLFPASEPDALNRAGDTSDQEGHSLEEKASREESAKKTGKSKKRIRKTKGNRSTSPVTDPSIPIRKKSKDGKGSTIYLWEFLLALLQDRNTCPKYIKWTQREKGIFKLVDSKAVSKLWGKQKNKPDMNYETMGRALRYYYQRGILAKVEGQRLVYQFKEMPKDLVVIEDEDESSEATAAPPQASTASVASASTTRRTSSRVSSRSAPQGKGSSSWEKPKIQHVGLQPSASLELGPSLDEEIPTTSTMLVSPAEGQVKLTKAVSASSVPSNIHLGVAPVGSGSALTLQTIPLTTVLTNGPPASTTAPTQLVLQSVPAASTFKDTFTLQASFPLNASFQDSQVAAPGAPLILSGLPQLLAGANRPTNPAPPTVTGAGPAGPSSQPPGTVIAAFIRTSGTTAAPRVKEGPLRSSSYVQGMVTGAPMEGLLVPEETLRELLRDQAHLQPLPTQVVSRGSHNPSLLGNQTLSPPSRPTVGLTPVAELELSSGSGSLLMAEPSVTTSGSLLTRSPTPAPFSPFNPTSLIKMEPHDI
# Summary of the method: as §1
# [15] = molecular target: T9, ELK4 (Homo sapiens, UniProt P28324-2 1-405); conditions: protein: recombinant; tags: N-terminal GST; dsDNA, one strand shown
# T9 sequence: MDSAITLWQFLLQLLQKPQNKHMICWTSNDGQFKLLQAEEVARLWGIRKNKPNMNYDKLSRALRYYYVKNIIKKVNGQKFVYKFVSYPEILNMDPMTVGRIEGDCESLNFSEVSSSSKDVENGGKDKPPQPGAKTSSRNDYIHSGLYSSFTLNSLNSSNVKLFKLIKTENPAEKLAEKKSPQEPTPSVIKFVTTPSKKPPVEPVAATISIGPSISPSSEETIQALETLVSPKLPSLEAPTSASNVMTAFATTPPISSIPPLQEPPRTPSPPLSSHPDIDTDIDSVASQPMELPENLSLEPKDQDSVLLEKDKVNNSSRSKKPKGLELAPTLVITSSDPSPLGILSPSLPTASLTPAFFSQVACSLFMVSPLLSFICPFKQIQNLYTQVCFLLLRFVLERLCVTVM
# Summary of the method: as §1
# [16] = molecular target: T10, ETV2 (Homo sapiens, UniProt O00321 1-342); conditions: protein: recombinant; tags: N-terminal GST; dsDNA, one strand shown
# T10 sequence: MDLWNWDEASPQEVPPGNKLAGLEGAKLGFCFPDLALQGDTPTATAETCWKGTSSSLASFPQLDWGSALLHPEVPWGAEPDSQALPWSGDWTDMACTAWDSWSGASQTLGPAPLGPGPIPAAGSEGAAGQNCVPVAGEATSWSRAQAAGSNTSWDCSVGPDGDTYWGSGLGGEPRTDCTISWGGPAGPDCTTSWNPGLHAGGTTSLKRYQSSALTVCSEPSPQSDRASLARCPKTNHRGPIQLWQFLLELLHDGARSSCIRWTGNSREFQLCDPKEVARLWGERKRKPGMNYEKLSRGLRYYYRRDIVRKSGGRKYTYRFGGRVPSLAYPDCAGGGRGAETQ
# Summary of the method: as §1
# [17] = molecular target: T11, ELF3 (Homo sapiens, UniProt P78545 1-371); conditions: protein: recombinant; tags: N-terminal GST; dsDNA, one strand shown
# T11 sequence: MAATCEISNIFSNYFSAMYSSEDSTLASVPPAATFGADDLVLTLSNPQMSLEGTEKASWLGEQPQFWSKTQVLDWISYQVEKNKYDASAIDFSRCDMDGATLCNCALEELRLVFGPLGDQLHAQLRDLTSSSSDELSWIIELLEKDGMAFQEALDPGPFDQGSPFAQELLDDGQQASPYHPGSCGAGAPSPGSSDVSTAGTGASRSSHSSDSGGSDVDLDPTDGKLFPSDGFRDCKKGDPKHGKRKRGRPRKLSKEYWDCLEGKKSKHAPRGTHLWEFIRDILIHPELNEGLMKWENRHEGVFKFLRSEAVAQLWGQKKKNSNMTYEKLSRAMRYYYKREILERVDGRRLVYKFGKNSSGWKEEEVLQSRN
# Summary of the method: as §1
# [18] = molecular target: CRX (Homo sapiens, UniProt O43186 1-299); conditions: protein: recombinant; tags: N-terminal GST; dsDNA, one strand shown
# Sequence of CRX (O43186 whole entry): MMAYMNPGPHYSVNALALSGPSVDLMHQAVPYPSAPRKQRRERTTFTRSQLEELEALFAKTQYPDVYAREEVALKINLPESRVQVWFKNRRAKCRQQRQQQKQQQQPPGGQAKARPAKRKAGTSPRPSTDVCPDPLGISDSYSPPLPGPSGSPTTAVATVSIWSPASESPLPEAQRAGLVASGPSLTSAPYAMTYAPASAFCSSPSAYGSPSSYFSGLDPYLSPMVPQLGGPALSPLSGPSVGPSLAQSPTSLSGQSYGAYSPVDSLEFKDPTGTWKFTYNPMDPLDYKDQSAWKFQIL
# Summary of the method: as §1
# [19] = molecular target: ETV1 (Homo sapiens, UniProt P50549 1-477); conditions: protein: recombinant; tags: N-terminal GST; dsDNA, one strand shown
# Sequence of ETV1 (P50549 whole entry): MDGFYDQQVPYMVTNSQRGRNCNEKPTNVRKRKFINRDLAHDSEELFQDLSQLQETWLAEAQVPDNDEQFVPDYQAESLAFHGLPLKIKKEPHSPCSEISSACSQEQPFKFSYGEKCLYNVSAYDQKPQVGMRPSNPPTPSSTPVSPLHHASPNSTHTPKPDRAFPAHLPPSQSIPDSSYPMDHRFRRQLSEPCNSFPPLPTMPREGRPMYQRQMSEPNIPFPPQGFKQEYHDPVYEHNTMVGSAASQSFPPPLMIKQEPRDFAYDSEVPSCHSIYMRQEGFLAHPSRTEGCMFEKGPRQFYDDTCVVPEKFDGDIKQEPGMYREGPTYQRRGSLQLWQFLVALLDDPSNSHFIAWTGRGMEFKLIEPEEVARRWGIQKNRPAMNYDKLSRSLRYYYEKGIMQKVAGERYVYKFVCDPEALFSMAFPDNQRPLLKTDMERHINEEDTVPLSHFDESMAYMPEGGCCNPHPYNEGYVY
# Summary of the method: as §1
sequence,measurement,setting,value
ATTTAA,binding signal,[1],"1.24 fold enrichment (6-mer frequency, TF over GST control)"
same,binding signal,[2],"1.12 fold enrichment (6-mer frequency, TF over GST control)"
same,binding signal,[3],"1.14 fold enrichment (6-mer frequency, TF over GST control)"
same,binding signal,[4],"1.14 fold enrichment (6-mer frequency, TF over GST control)"
same,binding signal,[5],"1.22 fold enrichment (6-mer frequency, TF over GST control)"
same,binding signal,[6],"1.2 fold enrichment (6-mer frequency, TF over GST control)"
same,binding signal,[7],"1.16 fold enrichment (6-mer frequency, TF over GST control)"
same,binding signal,[8],"1.15 fold enrichment (6-mer frequency, TF over GST control)"
same,binding signal,[9],"1.28 fold enrichment (6-mer frequency, TF over GST control)"
same,binding signal,[10],"1.14 fold enrichment (6-mer frequency, TF over GST control)"
same,binding signal,[11],"1.24 fold enrichment (6-mer frequency, TF over GST control)"
same,binding signal,[12],"1.62 fold enrichment (6-mer frequency, TF over GST control)"
same,binding signal,[13],"1.22 fold enrichment (6-mer frequency, TF over GST control)"
same,binding signal,[14],"1.13 fold enrichment (6-mer frequency, TF over GST control)"
same,binding signal,[15],"1.18 fold enrichment (6-mer frequency, TF over GST control)"
same,binding signal,[16],"1.17 fold enrichment (6-mer frequency, TF over GST control)"
same,binding signal,[17],"1.11 fold enrichment (6-mer frequency, TF over GST control)"
same,binding signal,[18],"2.38 fold enrichment (6-mer frequency, TF over GST control)"
same,binding signal,[19],"1.14 fold enrichment (6-mer frequency, TF over GST control)"
